# Reference: the supplement of paper PMC10849652
# The full data set covers some 7,900 targets. This sample favours those with a hit. About 0.6% of all pairs of compound and target were hits. Values without a mark were called inactive.
# Key:
# Experiment in all cases: log2 fold change, soluble protein after heating vs DMSO (PISA); higher = thermal stabilisation; K562 cells, 10 uM, 30 min; active = over 0.2 and 3.5 SD of the protein, either way, in both replicates (recomputed)
# IRAK-1-4 Inhibitor I = compound: C1COCCN1CCN2C3=CC=CC=C3N=C2NC(=O)C4=CC(=CC=C4)[N+](=O)[O-] [IRAK-1-4 Inhibitor I]
# Procedure, shortened: (§1)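 Soluble protein was quantified by TMTpro 16plex LC-MS/MS after channel sums were equalised. It was obtained as the supernatant after 21,000xg for 90 min from pooled aliquots of K562 cells (2×10^6 cells/mL, 10 μM compound, 30 min) heated for 3 min across 48°C-58°C and extracted in PBS with 0.5% NP-40 at 4°C. Thermal stability values are relative to control samples and come from duplicates. They are given as log2 fold changes.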
# ibrutinib = compound: C=CC(=O)N1CCC[C@@H](n2nc(-c3ccc(Oc4ccccc4)cc3)c3c(N)ncnc32)C1 [ibrutinib]
# Procedure, shortened: as §1
# [1] = compound: CC(=O)c1cnc2ccc(-c3cc(Cl)c(O)c(Cl)c3)nc2c1N[C@H]1CC[C@H](CN(C)C)CC1
# Procedure, shortened: as §1
# ralimetinib = compound: CC(C)(C)Cn1c(N)nc2ccc(-c3[nH]c(C(C)(C)C)nc3-c3ccc(F)cc3)nc21 [ralimetinib]
# Procedure, shortened: as §1
# [2] = compound: CC(C)(O)CC(=O)NCCn1ccc2ncnc(Nc3ccc(Oc4cccc(C(F)(F)F)c4)c(Cl)c3)c21
# Procedure, shortened: as §1
# [3] = compound: CC(C)C1=C2N=C(C=C(N2N=C1)NCC3=CC=CC=C3)NCCCCCCN
# Procedure, shortened: as §1
# [4] = compound: CC(C)C[C@@H](C=O)NC(=O)[C@H](CC(C)C)NC(=O)[C@H](CC(C)C)NC(=O)OCc1ccccc1
# Procedure, shortened: as §1
# pinometostat = compound: CC(C)N(C[C@H]1O[C@@H](n2cnc3c(N)ncnc32)[C@H](O)[C@@H]1O)[C@H]1C[C@@H](CCc2nc3cc(C(C)(C)C)ccc3[nH]2)C1 [pinometostat]
# Procedure, shortened: as §1
# [5] = compound: CC1=C(C(CC(=O)N1)C2=CC=C(C=C2)C(F)(F)F)C(=O)NC3=C(C=C4C(=C3)C=NN4)F
# Procedure, shortened: as §1
# [6] = compound: CC1=C(C2=C(C=C1)C(=O)C3=CC=CC=C3N2CCCN)C
# Procedure, shortened: as §1
# [7] = compound: CC1=C(C=C(C=C1)NC(=O)C2=CC(=CC=C2)C(C)(C)C#N)NC3=CC4=C(C=C3)N=CN(C4=O)C
# Procedure, shortened: as §1
# [8] = compound: CC1=C(C=C(C=C1)NC(=O)C2=CC(=CC=C2)N(C)C)NC(=O)C3=CC=C(C=C3)O
# Procedure, shortened: as §1
# [9] = compound: CC1=CC=C(C=C1)SC2=C3C=C(SC3=CN=C2)C(=O)N
# Procedure, shortened: as §1
# [10] = compound: CC1=NC(=CC=C1)C2=C(N=C(N2)C(C)(C)C)C3=CC4=NC=CN=C4C=C3
# Procedure, shortened: as §1
# Nexturastat A = compound: CCCCN(Cc1ccc(C(=O)NO)cc1)C(=O)Nc1ccccc1 [Nexturastat A]
# Procedure, shortened: as §1
# vemurafenib = compound: CCCS(=O)(=O)Nc1ccc(F)c(C(=O)c2c[nH]c3ncc(-c4ccc(Cl)cc4)cc23)c1F [vemurafenib]
# Procedure, shortened: as §1
# [11] = compound: CCCS(=O)(=O)Nc1ccc(F)c(C(=O)c2c[nH]c3ncc(Cl)cc23)c1F
# Procedure, shortened: as §1
# [12] = compound: CCCc1cc(C)[nH]c(=O)c1CNC(=O)c1cc(-c2ccnc(N3CCN(C)CC3)c2)cc2c1cnn2C(C)C
# Procedure, shortened: as §1
# givinostat = compound: CCN(CC)Cc1ccc2cc(COC(=O)Nc3ccc(C(=O)NO)cc3)ccc2c1 [givinostat]
# Procedure, shortened: as §1
# barasertib = compound: CCN(CCCOc1ccc2c(Nc3cc(CC(=O)Nc4cccc(F)c4)[nH]n3)ncnc2c1)CCOP(=O)(O)O [barasertib]
# Procedure, shortened: as §1
# Chain of UniProt Q9NSI2 (Q9NSI2 whole entry, looked up): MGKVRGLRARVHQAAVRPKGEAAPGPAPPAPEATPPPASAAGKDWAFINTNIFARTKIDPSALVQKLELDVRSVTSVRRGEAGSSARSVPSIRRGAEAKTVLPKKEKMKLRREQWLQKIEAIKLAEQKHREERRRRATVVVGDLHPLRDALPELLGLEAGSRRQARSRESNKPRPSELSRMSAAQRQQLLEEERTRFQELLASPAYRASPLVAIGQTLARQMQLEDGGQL
# Chain of UniProt Q5QJE6 (Q5QJE6 whole entry, looked up): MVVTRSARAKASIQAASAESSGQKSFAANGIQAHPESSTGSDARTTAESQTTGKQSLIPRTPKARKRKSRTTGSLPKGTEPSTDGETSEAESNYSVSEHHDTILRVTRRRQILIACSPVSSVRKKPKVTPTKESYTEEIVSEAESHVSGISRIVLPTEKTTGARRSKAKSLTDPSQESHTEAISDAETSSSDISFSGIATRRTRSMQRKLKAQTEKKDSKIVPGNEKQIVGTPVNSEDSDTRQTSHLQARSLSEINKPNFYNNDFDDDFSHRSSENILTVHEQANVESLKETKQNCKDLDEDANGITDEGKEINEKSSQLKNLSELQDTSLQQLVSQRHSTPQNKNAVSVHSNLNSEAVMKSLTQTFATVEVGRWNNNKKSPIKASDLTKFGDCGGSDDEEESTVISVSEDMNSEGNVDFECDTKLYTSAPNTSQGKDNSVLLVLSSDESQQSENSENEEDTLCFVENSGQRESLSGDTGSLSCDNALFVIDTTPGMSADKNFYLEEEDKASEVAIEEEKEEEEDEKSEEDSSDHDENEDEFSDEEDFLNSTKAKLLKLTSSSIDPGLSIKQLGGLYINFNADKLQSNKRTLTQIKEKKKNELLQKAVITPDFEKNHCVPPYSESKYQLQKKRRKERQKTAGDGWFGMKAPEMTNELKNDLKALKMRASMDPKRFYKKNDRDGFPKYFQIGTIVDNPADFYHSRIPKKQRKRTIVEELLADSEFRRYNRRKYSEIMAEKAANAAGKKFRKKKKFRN
# Chain of UniProt P98173 (P98173 whole entry, looked up): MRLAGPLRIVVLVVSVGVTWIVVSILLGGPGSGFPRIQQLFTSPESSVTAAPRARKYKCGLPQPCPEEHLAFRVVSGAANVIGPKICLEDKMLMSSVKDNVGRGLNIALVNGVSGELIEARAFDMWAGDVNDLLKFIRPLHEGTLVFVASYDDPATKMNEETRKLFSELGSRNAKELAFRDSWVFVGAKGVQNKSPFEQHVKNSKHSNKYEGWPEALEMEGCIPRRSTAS
# Chain of UniProt O94905 (O94905 whole entry, looked up): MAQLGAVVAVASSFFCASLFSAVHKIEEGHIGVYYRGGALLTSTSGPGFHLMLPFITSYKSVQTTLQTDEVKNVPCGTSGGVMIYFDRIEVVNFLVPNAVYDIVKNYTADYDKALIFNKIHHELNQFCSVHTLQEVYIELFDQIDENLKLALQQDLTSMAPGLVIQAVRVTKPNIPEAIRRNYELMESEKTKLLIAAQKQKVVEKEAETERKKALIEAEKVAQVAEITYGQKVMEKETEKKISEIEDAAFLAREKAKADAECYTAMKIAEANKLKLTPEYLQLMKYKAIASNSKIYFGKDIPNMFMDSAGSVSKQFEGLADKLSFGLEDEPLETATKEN
# Chain of UniProt P49366 (P49366 whole entry, looked up): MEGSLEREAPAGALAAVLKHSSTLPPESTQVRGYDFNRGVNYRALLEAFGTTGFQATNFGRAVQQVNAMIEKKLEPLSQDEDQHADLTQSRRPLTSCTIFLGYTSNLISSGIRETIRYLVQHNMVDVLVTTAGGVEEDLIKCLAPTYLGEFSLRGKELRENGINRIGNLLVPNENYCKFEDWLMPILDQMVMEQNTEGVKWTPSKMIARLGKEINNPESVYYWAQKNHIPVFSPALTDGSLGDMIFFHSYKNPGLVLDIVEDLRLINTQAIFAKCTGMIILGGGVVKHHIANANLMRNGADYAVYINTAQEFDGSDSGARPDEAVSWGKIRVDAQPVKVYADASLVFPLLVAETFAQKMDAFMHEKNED
# Chain of UniProt Q96G46 (Q96G46 whole entry, looked up): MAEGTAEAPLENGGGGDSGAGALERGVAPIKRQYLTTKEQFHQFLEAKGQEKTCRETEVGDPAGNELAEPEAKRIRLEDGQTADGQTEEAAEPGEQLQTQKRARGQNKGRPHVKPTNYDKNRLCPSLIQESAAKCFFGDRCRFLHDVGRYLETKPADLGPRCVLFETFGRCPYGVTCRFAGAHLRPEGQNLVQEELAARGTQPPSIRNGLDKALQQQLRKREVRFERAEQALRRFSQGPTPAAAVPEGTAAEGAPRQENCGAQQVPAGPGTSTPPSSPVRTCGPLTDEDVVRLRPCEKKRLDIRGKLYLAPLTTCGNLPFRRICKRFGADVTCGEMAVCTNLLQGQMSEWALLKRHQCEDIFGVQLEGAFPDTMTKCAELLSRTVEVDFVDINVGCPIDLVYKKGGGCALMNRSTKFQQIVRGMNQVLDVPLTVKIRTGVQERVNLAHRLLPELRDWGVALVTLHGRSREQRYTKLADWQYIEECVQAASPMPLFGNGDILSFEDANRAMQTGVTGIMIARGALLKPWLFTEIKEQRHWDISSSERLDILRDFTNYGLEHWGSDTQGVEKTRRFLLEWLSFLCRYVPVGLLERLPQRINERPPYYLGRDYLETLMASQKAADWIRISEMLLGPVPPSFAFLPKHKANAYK
# Chain of UniProt O75071 (O75071 whole entry, looked up): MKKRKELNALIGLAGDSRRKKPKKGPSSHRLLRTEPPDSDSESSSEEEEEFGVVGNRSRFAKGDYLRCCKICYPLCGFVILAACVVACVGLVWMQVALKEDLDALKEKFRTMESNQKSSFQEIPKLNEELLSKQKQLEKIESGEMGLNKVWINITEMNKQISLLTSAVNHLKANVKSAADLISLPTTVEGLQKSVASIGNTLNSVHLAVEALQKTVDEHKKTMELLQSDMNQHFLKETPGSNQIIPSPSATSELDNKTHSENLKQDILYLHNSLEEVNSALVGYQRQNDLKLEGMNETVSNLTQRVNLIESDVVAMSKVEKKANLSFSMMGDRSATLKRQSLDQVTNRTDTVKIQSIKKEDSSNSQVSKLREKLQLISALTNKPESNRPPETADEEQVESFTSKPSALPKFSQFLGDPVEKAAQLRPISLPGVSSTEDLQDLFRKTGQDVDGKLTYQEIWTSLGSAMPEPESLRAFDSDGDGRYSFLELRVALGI
# Chain of UniProt Q96GG9 (Q96GG9 whole entry, looked up): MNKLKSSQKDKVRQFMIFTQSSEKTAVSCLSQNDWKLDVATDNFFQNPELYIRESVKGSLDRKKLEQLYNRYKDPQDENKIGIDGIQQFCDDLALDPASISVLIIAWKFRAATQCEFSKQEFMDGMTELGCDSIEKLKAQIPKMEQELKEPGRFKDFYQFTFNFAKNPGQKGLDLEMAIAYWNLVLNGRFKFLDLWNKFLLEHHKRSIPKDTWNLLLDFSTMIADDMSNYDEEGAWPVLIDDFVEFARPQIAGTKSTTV
# Chain of UniProt Q0VG06 (Q0VG06 whole entry, looked up): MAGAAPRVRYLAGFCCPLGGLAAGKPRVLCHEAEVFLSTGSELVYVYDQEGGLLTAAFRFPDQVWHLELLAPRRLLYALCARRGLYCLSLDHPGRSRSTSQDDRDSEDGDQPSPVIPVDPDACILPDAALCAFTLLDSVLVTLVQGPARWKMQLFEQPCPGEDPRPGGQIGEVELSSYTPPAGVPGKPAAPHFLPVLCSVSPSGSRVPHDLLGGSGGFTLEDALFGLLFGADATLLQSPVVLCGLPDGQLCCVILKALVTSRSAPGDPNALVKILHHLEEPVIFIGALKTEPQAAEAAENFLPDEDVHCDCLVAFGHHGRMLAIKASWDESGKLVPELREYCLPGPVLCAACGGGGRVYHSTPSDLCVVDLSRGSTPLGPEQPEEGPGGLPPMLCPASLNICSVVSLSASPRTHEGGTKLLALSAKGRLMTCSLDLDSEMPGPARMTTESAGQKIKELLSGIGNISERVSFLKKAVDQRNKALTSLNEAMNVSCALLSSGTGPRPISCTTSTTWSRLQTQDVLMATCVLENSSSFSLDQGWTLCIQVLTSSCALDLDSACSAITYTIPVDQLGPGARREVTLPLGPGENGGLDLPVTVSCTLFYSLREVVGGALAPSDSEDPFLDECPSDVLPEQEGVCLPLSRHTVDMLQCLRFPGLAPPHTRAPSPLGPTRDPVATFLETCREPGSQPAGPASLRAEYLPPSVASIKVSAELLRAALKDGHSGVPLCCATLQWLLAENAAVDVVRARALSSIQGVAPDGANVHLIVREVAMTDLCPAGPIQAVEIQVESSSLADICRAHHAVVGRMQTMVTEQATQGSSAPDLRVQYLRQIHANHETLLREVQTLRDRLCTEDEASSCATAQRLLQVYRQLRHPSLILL
# Chain of UniProt Q96GE9 (Q96GE9 whole entry, looked up): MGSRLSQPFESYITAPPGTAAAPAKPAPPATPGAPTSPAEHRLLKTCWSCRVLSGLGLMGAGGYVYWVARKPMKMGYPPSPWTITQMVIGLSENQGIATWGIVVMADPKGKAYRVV
Target,log2 fold change (IRAK-1-4 Inhibitor I),log2 fold change (ibrutinib),log2 fold change [1],log2 fold change (ralimetinib),log2 fold change [2],log2 fold change [3],log2 fold change [4],log2 fold change (pinometostat),log2 fold change [5],log2 fold change [6],log2 fold change [7],log2 fold change [8],log2 fold change [9],log2 fold change [10],log2 fold change (Nexturastat A),log2 fold change (vemurafenib),log2 fold change [11],log2 fold change [12],log2 fold change (givinostat),log2 fold change (barasertib)
DCUN1D1 (UniProt Q96GG9),0.031,0.016,-0.06,-0.047,-0.002,-0.061,-0.022,-0.035,0.014,0.018,-0.027,-0.077,0.022,0.078,0.018,0.008,0.05,-0.028,-0.018,0.013
FAM207A (UniProt Q9NSI2),-0.043,-0.082,0.057,0.123,-0.033,-0.066,0.088,0.024,0.005,0.038,-0.086,0.11,-0.006,0.024,-0.047,0.038,-0.006,0.44,0.148,-0.036
DHPS (UniProt P49366),0.011,-0.004,0.02,-0.04,-0.043,0.047,-0.012,-0.095,0.008,-0.027,-0.074,0.016,0.034,0.161,-0.079,0.067,0.008,-0.015,-0.001,0.01
EFCAB14 (UniProt O75071),-0.016,0.043,-0.196,0.135,-0.009,-0.127,-0.063,-0.061,-0.035,0.006,-0.034,0.061,0.022,-0.011,-0.032,-0.049,0.012,0.023,0.054,-0.01
"EED, A0A5F9ZI63",-0.032,-0.012,-0.041,0.042,0.053,0.05,0.03,0.052,-0.001,0.145,0.005,-0.067,-0.012,-0.019,0.013,-0.02,0.025,-0.204 (active),0.082,-0.038
FAAP100 (UniProt Q0VG06),0.026,-0.247,-0.025,-0.065,-0.085,-0.043,-0.05,0.013,-0.097,0.055,-0.004,-0.001,-0.039,0.066,-0.327 (active),0,-0.033,0.167,0.024,0.051
DUS3L (UniProt Q96G46),0,0.008,-0.031,0.042,-0.043,0.062,-0.055,-0.022,-0.001,-0.005,0.064,-0.015,-0.01,0.017,-0.023,0.042,0.031,0.036,-0.004,0.021
ERLIN2 (UniProt O94905),-0.089,0.001,0.058,0.004,0,-0.296 (active),0.035,0.093,0.021,0.013,-0.045,-0.024,0.009,-0.037,0.104,-0.062,0.008,0.12,0.038,-0.003
DMAC1 (UniProt Q96GE9),0.018,0.048,0.034,-0.011,0.072,0.019,0.067,-0.002,0.063,-0.013,-0.173,0.041,0.116,0.005,-0.071,-0.18,-0.035,-0.04,-0.179,0.074
DNTTIP2 (UniProt Q5QJE6),-0.027,0.045,-0.265,0.089,0.046,-0.234,0.046,0.266,-0.017,-0.975 (active),0.033,0.028,-0.087,-0.061,0.151,-0.015,-0.064,-0.1,0.057,-0.062
FAM3A (UniProt P98173),-0.028,-0.011,0.028,0.023,-0.028,-0.07,0.047,0.007,0.018,0.088,-0.022,0.012,-0.005,0.003,-0.304 (active),0.015,0.013,-0.031,-0.001,0.014
DDB1 (UniProt Q16531),0.038,0.026,0.002,-0.053,-0.008,0.071,-0.017,-0.03,0.022,-0.001,-0.012,0.011,0.006,0,-0.036,-0.012,-0.003,-0.027,0,-0.01
